Experimental data from PubChem BioAssay (NCATS).
Values without a mark were called inactive. Records with an inconclusive call do not appear. Entries that show only a call come without a potency. Calls of active or inactive are those of the source. Unless noted, calls follow the shape of the dose curve; as a rule, active = well fitted curve in the direction sought with a large enough effect; inconclusive = small, poorly fitted or top-dose-only effect, or another doubt; inactive = no such curve, though single readings can be large; an effect the other way counts as inactive or inconclusive.

Assays:
[1] = target: Beta-2 adrenergic receptor (Homo sapiens) (UniProt P07550); assay: qHTS validation assay of beta-arrestin-biased ligands of beta2-adrenergic receptor (AID 485366)
Sequence of Beta-2 adrenergic receptor (Homo sapiens) (P07550 whole entry, looked up): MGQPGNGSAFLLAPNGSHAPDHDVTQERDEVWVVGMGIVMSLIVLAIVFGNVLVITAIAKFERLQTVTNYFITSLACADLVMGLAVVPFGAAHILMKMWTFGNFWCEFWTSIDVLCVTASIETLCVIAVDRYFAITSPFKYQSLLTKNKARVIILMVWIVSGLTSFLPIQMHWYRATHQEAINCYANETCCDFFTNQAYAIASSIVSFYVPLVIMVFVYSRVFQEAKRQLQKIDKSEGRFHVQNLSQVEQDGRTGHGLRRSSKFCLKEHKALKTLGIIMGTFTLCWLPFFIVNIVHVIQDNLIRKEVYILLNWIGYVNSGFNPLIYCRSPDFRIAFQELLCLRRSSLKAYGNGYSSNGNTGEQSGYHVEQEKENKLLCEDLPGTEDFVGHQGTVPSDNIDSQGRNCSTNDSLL
How it was run: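 Agonism was measured as beta-arrestin recruitment to recombinant beta2-AR, releasing tTA to drive luciferase. Cells were exposed for 18 hr at 37 degrees C to a series up to 46 microM. %Activity from corrected luminescence gave concentration-response curves.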

[2] = target: ATP-dependent 6-phosphofructokinase (Trypanosoma brucei brucei) (UniProt O15648); assay: qHTS Validation Assay to Find Inhibitors of T. brucei phosphofructokinase (AID 485368)
Sequence of ATP-dependent 6-phosphofructokinase (Trypanosoma brucei brucei) (O15648 whole entry, looked up): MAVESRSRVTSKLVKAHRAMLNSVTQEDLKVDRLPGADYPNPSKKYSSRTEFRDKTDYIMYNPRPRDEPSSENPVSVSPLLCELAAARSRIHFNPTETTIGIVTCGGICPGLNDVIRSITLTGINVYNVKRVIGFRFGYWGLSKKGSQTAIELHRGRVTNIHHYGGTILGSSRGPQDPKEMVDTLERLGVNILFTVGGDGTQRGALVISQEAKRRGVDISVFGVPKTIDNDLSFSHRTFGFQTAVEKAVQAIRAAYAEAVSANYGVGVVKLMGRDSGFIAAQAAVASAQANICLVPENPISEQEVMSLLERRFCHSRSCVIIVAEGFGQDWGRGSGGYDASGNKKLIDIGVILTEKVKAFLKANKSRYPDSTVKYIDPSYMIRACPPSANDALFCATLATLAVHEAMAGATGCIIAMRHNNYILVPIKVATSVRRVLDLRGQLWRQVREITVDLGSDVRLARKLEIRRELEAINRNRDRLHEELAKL
How it was run: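 ADP-Glo luminescence, two-step: residual ATP depleted, then ADP converted to ATP for luciferase. Enzyme 1.25 nM, F6P 0.5 mM, ATP 0.1 mM, pH 8.0 TEA buffer, 45 min RT. Curves fitted and classed by quality and efficacy.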

[3] = Quantitative high throughput screen for delayed death inhibitors of the malarial parasite plastid, 96 hour incubation (AID 488745); also: potency is read from the fitted curve at half-maximal effect; nearly all actives have a fitted effect of over 70% in size
How it was run: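 Two-generation (96 h) exposure of luciferase-reporter P. falciparum in erythrocytes, 2% hematocrit, 0.1% parasitemia final, 37 C, 5% CO2, RPMI 1640 with 0.5% Albumax. Growth inhibition scored by reduced luminescence.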

[4] = Quantitative high throughput screen for delayed death inhibitors of the malarial parasite plastid, 48 hour incubation (AID 488752); also: nearly all actives have a fitted effect of over 65% in size; also: potency is read from the fitted curve at half-maximal effect
How it was run: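 Cultures: infected erythrocytes at final 2% hematocrit and 0.1% parasitemia in Albumax-supplemented RPMI. Parasites express integrated firefly luciferase. Incubation with compound lasts 48 h before luminescent detection of remaining reporter activity.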

[5] = target: Thioredoxin reductase 1, cytoplasmic (Rattus norvegicus) (UniProt O89049); assay: qHTS Assay for Substrates of Mammalian Selenoprotein Thioredoxin Reductase 1 (TrxR1) (AID 488772);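 also: series mostly up to about 57 µM; a drop in NADPH fluorescence below the no-compound background marks a TrxR1 substrate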
Sequence of Thioredoxin reductase 1, cytoplasmic (Rattus norvegicus) (O89049 whole entry, looked up): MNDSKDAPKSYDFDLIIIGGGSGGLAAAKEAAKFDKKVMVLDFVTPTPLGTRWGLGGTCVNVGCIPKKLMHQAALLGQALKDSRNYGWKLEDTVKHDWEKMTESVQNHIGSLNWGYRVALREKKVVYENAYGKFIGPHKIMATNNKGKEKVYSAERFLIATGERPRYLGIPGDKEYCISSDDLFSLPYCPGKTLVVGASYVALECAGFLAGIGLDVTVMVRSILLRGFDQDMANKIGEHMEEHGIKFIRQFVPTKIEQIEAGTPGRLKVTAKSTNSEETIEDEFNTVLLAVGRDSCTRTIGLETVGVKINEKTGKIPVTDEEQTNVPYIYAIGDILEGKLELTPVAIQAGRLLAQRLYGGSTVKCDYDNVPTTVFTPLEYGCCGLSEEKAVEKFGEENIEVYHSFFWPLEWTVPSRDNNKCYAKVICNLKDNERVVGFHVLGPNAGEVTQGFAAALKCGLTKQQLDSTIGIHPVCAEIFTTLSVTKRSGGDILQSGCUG
How it was run: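 In this dual-purpose format, potential substrates are identified from the first fluorescence read after selenite addition, not from the 8-minute delta. Rat enzyme is preincubated with NADPH and then with compound at ~22 deg C.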

[6] = target: Thioredoxin reductase 1, cytoplasmic (Rattus norvegicus) (UniProt O89049); assay: qHTS Assay for Inhibitors of Mammalian Selenoprotein Thioredoxin Reductase 1 (TrxR1) (AID 488773); details: Potency: inhibition;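 also: drop in NADPH fluorescence over an 8 min run after selenite addition; series mostly up to about 57 µM; nearly all actives have a fitted effect of over 40% in size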
How it was run: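 Inhibition is scored from the loss of NADPH fluorescence between first and last reads of an 8-min kinetic run. Selenite (400 uM) was the substrate, added after 15 min compound preincubation at room temperature.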

[7] = target: Flap endonuclease 1 (Homo sapiens) (UniProt P39748); assay: qHTS Validation Assay for the Inhibitors of Human Flap endonuclease 1 (FEN1) (AID 488816)
Sequence of Flap endonuclease 1 (Homo sapiens) (P39748 whole entry, looked up): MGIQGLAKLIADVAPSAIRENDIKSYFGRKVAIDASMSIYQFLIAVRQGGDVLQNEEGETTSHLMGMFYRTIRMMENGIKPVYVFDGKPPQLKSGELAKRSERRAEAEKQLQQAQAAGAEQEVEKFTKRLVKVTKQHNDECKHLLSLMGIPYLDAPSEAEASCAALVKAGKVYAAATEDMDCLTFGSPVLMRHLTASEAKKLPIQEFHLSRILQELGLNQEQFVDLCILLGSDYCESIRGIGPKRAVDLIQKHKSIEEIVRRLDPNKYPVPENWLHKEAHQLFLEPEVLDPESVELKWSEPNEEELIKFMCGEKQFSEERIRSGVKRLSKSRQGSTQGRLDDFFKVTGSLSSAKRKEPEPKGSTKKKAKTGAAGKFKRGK
How it was run: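 qHTS format: compounds and 10 nM FEN1 incubated 15 min at room temperature before adding 50 nM substrate. Cleavage followed by reads at 0 and 15 min; normalized data fitted to a four-parameter Hill curve.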

[8] = target: M-phase phosphoprotein 8 (Homo sapiens) (UniProt Q99549); assay: qHTS Validation Assay for Inhibitors for MPP8 Chromodomain Interactions with Methylated Histone Tails (AID 488949); also: nearly all actives have a fitted effect of over 55% in size; also: potency is read from the fitted curve at half-maximal effect
How it was run: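 MPP8 (50 nM) was pre-bound to 50 nM biotinylated H3(1-18)K9me3 peptide in PBS pH 7.4 with 0.01% Tween-20. Compounds were then added for 30 min at room temperature, and complex disruption was read by AlphaScreen with streptavidin donor and nickel-chelate acceptor beads.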

[9] = target: Chromobox protein homolog 1 (Homo sapiens) (UniProt P83916); assay: qHTS Validation Assay for Inhibitors of HP1-beta Chromodomain Interactions with Methylated Histone Tails (AID 488953); also: nearly all actives have a fitted effect of over 50% in size; also: potency is read from the fitted curve at half-maximal effect
Sequence of Chromobox protein homolog 1 (Homo sapiens) (P83916 whole entry, looked up): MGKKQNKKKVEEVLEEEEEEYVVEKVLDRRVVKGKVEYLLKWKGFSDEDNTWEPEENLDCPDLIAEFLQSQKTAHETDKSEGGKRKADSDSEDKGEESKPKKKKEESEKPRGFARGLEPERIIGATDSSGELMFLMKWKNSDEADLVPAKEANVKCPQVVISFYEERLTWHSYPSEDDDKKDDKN
How it was run: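 Compounds pinned into a preassembled complex of HP1-beta and trimethyl-K9 histone H3(1-18) biotin peptide (50 nM each; PBS pH 7.4, 0.01% Tween-20). After 30 min, bead-based AlphaScreen detection followed.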

[10] = target: Methanococcus maripaludis chaperonin (MmCpn) (UniProt Q6LX38); assay: High-Throughput Screening for Modulators of Cytosolic Chaperonin Activity: MmCpn Primary Screen (AID 488978);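 also: 50 nM MmCpn enzyme hydrolysing 30 µM ATP at 37 °C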
How it was run: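 MmCpn at 50 nM final was preincubated 5 min at RT with compound. ATP was then added at 30 uM final for 10 min at 37 C. ADP formed was detected by Transcreener HTRF (665/590 nm).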

[11] = target: Thyrotropin receptor (Homo sapiens) (UniProt P16473); assay: qHTS Assay for Antagonists of the Thyroid Stimulating Hormone Receptor (AID 488980); also: series mostly up to about 58 µM
How it was run: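 TSHR-transfected HEK293 cells (2000/well) in HEPES-buffered HBSS with 70 uM RO 20-1724 were stimulated with 4 nM TSH (EC80, final) in the presence of compound. cAMP was measured by HTRF competition after lysis and 30 min at RT.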

[12] = target: D(1A) dopamine receptor (Homo sapiens) (UniProt P21728); assay: HTS Assay for Allosteric Agonists of the Human D1 Dopamine Receptor: Primary Screen for Agonists (AID 488981)
Sequence of D(1A) dopamine receptor (Homo sapiens) (P21728 whole entry, looked up): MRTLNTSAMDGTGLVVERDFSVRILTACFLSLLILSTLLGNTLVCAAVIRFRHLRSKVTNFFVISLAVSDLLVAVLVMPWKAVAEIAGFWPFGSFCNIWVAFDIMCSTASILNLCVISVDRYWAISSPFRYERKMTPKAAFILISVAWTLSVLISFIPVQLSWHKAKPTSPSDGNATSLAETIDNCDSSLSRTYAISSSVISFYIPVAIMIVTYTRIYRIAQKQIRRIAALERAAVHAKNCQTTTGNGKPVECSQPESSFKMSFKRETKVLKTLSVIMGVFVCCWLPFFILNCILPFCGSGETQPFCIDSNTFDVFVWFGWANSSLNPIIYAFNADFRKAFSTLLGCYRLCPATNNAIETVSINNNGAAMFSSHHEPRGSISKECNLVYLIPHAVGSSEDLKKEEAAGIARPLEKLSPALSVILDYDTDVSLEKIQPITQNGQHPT
How it was run: (§1)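 Calcium flux in an inducible, force-coupled HEK293 Trex D1 line (overnight at 30 C): agonist mode is the 180 s kinetic read after compound; potentiator mode is the following 180 s read after dopamine at EC20.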

[13] = target: D(1A) dopamine receptor (Homo sapiens) (UniProt P21728); assay: HTS Assay for Allosteric Agonists of the Human D1 Dopamine Receptor: Primary Screen for Potentiators (AID 488982); also: potency is read from the fitted curve at half-maximal effect
How it was run: as §1

[14] = Validation screen for small molecules that induce genotoxicity in human embryonic kidney (HEK293T) cells expressing luciferase-tagged ELG1 (AID 493106)
How it was run: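 In this validation screen, increased ELG1-luciferase signal flags compounds causing genetic stress. HEK293T reporter cells are treated 16 hr (37 °C, 5% CO2), developed with ONE-Glo for 30 min at room temperature, and imaged on a CCD-based reader.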

[15] = target: ATPase family AAA domain-containing protein 5 (Homo sapiens) (UniProt Q96QE3); assay: Validation screen for small molecules that inhibit ELG1-dependent DNA repair in human embryonic kidney (HEK293T) cells expressing luciferase-tagged ELG1 (AID 493107);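 also: cells co-treated with the DNA-damaging agent 5-fluorouridine alongside compound; series mostly up to about 46 µM; inhibitors lower the ELG1-luciferase luminescence signal; nearly all actives have a fitted effect of over 70% in size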
Sequence of ATPase family AAA domain-containing protein 5 (Homo sapiens) (Q96QE3 whole entry, looked up, the tested form may be a part): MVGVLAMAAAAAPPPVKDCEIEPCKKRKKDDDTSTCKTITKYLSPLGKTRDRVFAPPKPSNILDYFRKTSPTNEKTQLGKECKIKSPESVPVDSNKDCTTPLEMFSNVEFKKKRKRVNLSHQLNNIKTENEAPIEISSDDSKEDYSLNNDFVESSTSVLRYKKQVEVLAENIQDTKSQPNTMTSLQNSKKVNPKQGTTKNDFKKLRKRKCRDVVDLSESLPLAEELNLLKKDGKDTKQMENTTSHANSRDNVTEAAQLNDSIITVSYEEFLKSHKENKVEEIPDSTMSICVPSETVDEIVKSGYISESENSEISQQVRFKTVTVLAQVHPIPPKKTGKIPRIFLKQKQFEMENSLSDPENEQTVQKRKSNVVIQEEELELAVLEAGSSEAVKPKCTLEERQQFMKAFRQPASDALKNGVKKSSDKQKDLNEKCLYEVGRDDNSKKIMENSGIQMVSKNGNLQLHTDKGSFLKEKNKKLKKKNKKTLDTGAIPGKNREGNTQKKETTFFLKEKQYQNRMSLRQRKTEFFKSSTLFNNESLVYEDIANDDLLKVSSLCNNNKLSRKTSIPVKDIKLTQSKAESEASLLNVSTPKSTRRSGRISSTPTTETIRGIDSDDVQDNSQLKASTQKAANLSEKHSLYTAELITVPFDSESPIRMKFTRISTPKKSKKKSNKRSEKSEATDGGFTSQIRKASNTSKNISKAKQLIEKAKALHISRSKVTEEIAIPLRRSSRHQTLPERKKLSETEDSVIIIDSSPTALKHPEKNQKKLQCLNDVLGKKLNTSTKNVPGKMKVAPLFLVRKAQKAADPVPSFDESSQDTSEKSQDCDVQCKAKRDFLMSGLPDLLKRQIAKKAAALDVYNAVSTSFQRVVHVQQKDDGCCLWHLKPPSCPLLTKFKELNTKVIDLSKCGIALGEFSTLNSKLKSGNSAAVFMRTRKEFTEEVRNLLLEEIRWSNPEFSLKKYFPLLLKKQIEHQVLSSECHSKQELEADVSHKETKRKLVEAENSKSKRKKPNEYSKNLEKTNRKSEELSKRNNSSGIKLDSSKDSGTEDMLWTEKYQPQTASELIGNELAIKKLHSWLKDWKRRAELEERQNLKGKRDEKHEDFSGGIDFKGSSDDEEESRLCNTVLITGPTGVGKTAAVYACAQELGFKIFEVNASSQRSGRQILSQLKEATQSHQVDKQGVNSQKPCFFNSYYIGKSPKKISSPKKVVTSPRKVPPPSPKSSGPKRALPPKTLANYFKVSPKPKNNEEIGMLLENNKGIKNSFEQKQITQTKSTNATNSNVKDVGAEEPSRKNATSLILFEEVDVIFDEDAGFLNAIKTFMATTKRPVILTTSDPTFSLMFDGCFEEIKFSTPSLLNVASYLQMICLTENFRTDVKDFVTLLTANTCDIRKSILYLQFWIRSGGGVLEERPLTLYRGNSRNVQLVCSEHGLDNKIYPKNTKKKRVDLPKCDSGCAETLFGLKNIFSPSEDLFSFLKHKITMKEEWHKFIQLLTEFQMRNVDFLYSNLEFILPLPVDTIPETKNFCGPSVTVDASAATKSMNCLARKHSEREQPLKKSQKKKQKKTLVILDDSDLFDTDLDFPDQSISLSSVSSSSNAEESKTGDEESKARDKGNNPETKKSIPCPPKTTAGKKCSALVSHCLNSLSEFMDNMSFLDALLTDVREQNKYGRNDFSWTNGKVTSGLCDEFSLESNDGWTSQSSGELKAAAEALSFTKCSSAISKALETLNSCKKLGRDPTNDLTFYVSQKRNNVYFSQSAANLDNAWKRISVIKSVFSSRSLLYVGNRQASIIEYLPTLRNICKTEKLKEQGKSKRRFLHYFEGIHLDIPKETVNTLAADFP
How it was run: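 Compounds reducing 5-fluorouridine-driven ELG1-luciferase signal in HEK293T cells were scored; exposure lasted 16 hr at 37 °C with luminescence detected via ONE-Glo.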

[16] = target: Thyrotropin-releasing hormone receptor (Homo sapiens) (UniProt P34981); assay: qHTS for Small Molecule Agonists and Allosteric Enhancers of Human TRH Receptor: Validation Screen for Agonists (AID 493127;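 active = calcium activation more than 3 SD above the typical response in the agonist read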;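 also: intracellular calcium rise by fluo-8 fluorescence before TRH EC20 addition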); details: TRH receptor agonist cell assay; at 2 µM; hits give high values
Sequence of Thyrotropin-releasing hormone receptor (Homo sapiens) (P34981 whole entry, looked up): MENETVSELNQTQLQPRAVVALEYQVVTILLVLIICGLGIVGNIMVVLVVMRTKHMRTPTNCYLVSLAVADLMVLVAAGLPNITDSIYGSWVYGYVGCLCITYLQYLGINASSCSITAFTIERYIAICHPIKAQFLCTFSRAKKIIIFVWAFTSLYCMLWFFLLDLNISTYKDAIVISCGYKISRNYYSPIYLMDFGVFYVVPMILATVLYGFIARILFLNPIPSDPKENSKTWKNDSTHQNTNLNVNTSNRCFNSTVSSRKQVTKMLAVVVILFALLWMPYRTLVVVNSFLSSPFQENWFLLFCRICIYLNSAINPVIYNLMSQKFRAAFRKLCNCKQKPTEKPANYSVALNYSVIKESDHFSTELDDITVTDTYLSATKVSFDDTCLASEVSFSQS
How it was run: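 Kinetic fluorescence assay of agonist-induced calcium release: overnight-plated TRHR cells, room-temperature fluo-8 loading, baseline then compound addition with per-second reads.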

[17] = target: Transient receptor potential cation channel subfamily V member 1 (Homo sapiens) (UniProt Q8NER1); assay: HTS Assay for Compounds that Act as Enhancers of the Vanilloid Receptor 1 (AID 488979)
How it was run: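 Calcium influx kinetics via Fluo-8 (480/520 nm) in TRPV1-expressing cells, 2000/well cultured overnight at 35.5C. Compound-alone read 3 min (agonist phase), followed by EC20 capsaicin challenge for 2 min (enhancer phase).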

[18] = target: D(1A) dopamine receptor (Homo sapiens) (UniProt P21728); assay: HTS Assay for Allosteric Agonists of the Human D1 Dopamine Receptor: Primary Screen for Antagonists (AID 488983);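 also: calcium flux response to an EC80 dopamine challenge measured with no-wash dye; nearly all actives have a fitted effect of over 65% in size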
How it was run: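 In this primary screen, compounds are applied to calcium-dye-loaded HEK293 T-REx cells with force-coupled D1 expression induced overnight at 30 C. An EC80 of dopamine follows the 180 s compound phase, and calcium is monitored for a further 180 s.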

CCCN(CCc1ccccc1)C1CCc2c(O)cccc2C1 (stereo not drawn)
outcome [1]: inactive | Potency [2]: inactive | Potency [3]: 3.29 µM (active) | Potency [4]: 3.29 µM (active) | outcome [5]: inactive | Potency [6]: inactive | Potency [7]: inactive | Potency [8]: inactive | Potency [9]: inactive | outcome [10]: inactive | outcome [11]: inactive | Potency [12]: inactive | Potency [13]: inactive | Potency [14]: inactive | Potency [15]: inactive | activation [16]: 1.25%

CC#CCOC(=O)c1c(C)nc2sc3c(c2c1N)CCC(O)C3 (stereo not drawn)
outcome [1]: inactive | Potency [2]: inactive | outcome [5]: inactive | Potency [6]: inactive | Potency [7]: inactive | Potency [8]: inactive | Potency [9]: inactive | outcome [10]: inactive | outcome [17]: inactive | outcome [11]: inactive | Potency [12]: inactive | Potency [13]: inactive | Potency [18]: inactive | Potency [14]: inactive | Potency [15]: inactive | activation [16]: 0.438%

O[Si](CCCN1CCCCC1)(c1ccc(F)cc1)C1CCCCC1 (stereo not drawn)
outcome [1]: inactive | Potency [2]: inactive | Potency [3]: 0.117 µM (active) | Potency [4]: 0.117 µM (active) | Potency [6]: inactive | Potency [7]: inactive | Potency [8]: inactive | Potency [9]: inactive | outcome [10]: inactive | outcome [11]: inactive | Potency [13]: inactive | Potency [18]: inactive | Potency [14]: inactive | Potency [15]: inactive | activation [16]: 5.12%

C=CCN1CCc2cc(O)c(O)cc2C(c2ccccc2)C1 (stereo not drawn)
outcome [1]: inactive | Potency [2]: inactive | outcome [5]: inactive | Potency [6]: inactive | Potency [7]: inactive | Potency [8]: inactive | outcome [10]: inactive | outcome [17]: inactive | outcome [11]: inactive | Potency [12]: inactive | Potency [13]: inactive | Potency [14]: inactive | Potency [15]: inactive | activation [16]: 1.38%

Nc1ccc(CCNc2ncnc3c2ncn3C2OC(CO)C(O)C2O)cc1 (stereo not drawn)
outcome [1]: inactive | Potency [2]: inactive | Potency [4]: inactive | Potency [6]: inactive | Potency [7]: inactive | Potency [8]: inactive | Potency [9]: inactive | outcome [10]: inactive | outcome [17]: inactive | outcome [11]: inactive | Potency [13]: inactive | Potency [18]: inactive | Potency [15]: inactive | activation [16]: 1.06%

CCCC(=O)NCCc1c2n(c3ccc(OC)cc13)CCCc1ccccc1-2
outcome [1]: inactive | Potency [2]: inactive | Potency [4]: inactive | outcome [5]: inactive | Potency [6]: inactive | Potency [7]: inactive | Potency [8]: 28.2 µM (active) | Potency [9]: 35.5 µM (active) | outcome [10]: inactive | outcome [17]: inactive | outcome [11]: inactive | Potency [12]: inactive | Potency [13]: inactive | Potency [18]: inactive | Potency [14]: inactive | activation [16]: -9.25%

O=c1[nH]c2ccccc2c2ccccc12
outcome [1]: inactive | Potency [2]: inactive | Potency [4]: inactive | outcome [5]: inactive | Potency [6]: inactive | Potency [7]: inactive | Potency [8]: inactive | Potency [9]: inactive | outcome [17]: inactive | outcome [11]: inactive | Potency [12]: inactive | Potency [13]: inactive | Potency [18]: inactive | Potency [14]: inactive | Potency [15]: inactive | activation [16]: -4.5%

c1ccc(C(NCc2cccnc2)(c2ccccc2)c2ccccc2)cc1
outcome [1]: inactive | Potency [2]: inactive | outcome [5]: inactive | Potency [6]: inactive | Potency [7]: inactive | Potency [8]: inactive | Potency [9]: inactive | outcome [10]: inactive | Potency [12]: inactive | Potency [13]: 4.11 µM (active) | Potency [14]: inactive
